# According to PubChem BioAssay (EPA / NIEHS):
# Activity calls are given as the source filed them. How the source made its calls: active means hit-call score of the fitted dose curve at least 0.9, where 1 is the maximum; inactive means score below 0.9.
# Read-out: Cytochrome P450 7A1 (Homo sapiens) (UniProt P22680)
# Assay: LTEA_HepaRG_CYP7A1: Life Technologies and Expression Analysis (LTEA) Assay for Cytochrome P450 7A1 (CYP7A1) using HepaRG (AID 2283496)
# Settings: mRNA level, 48 h; actives raise or lower the signal
# Description: LTEA_HepaRG is a cell based, multiplexed-readout assay that uses HepaRG, a human liver cell line, with measurements taken at 48 hours after chemical dosing on a 96-well plate.LTEA_HepaRG_CYP7A1 is one of 102 assay component(s) measured in the LTEA HepaRG cell culture assay. It is a marker of NR mediated metabolism.Data from the assay component LTEA_HepaRG_CYP7A1 was analyzed into 1 endpoint. This assay endpoint, LTEA_HepaRG_CYP7A1, was analyzed with bidirectional fitting relative to DMSO as the negative control and baseline of activity. Using a type of inducible reporter, measures of mRNA induction for gain or loss-of-signal activity can be used to understand regulation of transcription factor activity. To generalize the intended target to other relatable targets, this assay endpoint is annotated to the cyp intended target family, where the subfamily is xenobiotic metabolism.
# A total of 1060 chemcials from the ToxCast library were tested in eight-point concentration-response experiments. Cell culture and cytotoxicity assays were conducted at Thermo Fisher Scientific's Custom Services facility (Madison, WI). A single lot of human HepaRG cells (Thermo Fisher Scientific, Frederick, MD) was used for the cell culture experiments. 96-well format collagen type I coated plates of human HepaRG cells were prepared using established methods. Briefly, cryopreserved HepaRG cells were thawed, plated at a density of approximately 100,000 cells/well in HepaRG Thaw, Plate, and General Purpose media (HPRG770, Thermo Fisher Scientific), and incubated for 48 hours. 0.5% DMSO was selected as vehicle control to balance the requisite need of DMSO in HepaRG cultures to maintain differentiation (for example, baseline metabolism, proportions of hepatocytes vs. cholangiocytes), while enabling further hepatic receptor pathway activation (for example, PXR and CAR) in response to chemical exposure. 48 hours after plating, the culture medium was replaced with HepaRG Serum-Free Incudtion Media. Cells were exposed to each test chemical in duplicate and maintained in CO2 incubators for another 48 hours. Chemical plates were thawed to room temperature and 200x concentrations of treatment groups were prepared. 8-point conentration-reponse curves were made with the highest exposure at 100 uM, followed by half-log dilutions, all in 0.5% DMSO. Each test plate contained variouse controls, induction positive controls (1mM phenobarbital), cytotoxicity positive controls ([…] aflatoxin B1), vehicle controls (0.5% DMSO), and total lysis controls (0.5% DMSO). Cell morphology images were taken using an Essen IncuCyte FLR automated microscope, with six 96-well plates imaged in about 24 minutes. Images were captured and exported and JPEG files. Spent culture media was transfered to black-well plates for the LDH assay, and remaining media was sorted at -80 C for later use. Cells were treated with RLT buffer and frozen until shipped for gene expression analysis. Total RNA was isolated from the cell suspension in 75 uL of Buffer RLT (Qiagen, Germantown, MD 20874) by Quintiles/Expression Analysis (Durham, NC) using a custom isolation procedure. Total RNA from each plate well was transferred to a preamplification plate. Fluidigm's 96.96 Dynamic ArrayTM (Fluidigm, Amsterdam, the Netherlands) technology was used for gene expression analyses by quantitative reverse transcription polymerase chain reaction (qRT-PCR, performed by Quintiles/Expression Analysis, Durham, NC)89. Standard TaqManTM Assays (Applied Biosystems/ThermoFisher Scientific, Foster City, CA) were used to assess the expression of 93 genes selected based on their selectivity and sensitivity to important hepatic receptors known to be modulated by environmental chemicals; importance in human hepatocyte functionality; and hepatotoxicity. […]
SMILES,outcome,AC50
Clc1cc(Cl)c(Cl)cc1Cl,inactive,
CCOC(=O)CCC(=O)OCC,inactive,
NC(=O)Cn1c(=O)cc(CCN2CCN(c3nccc4sccc34)CC2)c2ccc(F)cc21,,21.5 µM (active)
C=CCc1ccc(O)c(OC)c1,inactive,
OC[C@@H](O)[C@@H](O)[C@H](O)[C@H](O)CO,inactive,
COC(=O)c1ccc(O)cc1,inactive,
Nc1ccccc1N,,79.9 µM (active)
CCCCC(CC)COC(=O)CC(C(=O)OCC(CC)CCCC)S(=O)(=O)O (stereo not given),,92 µM (active)
CC=Cc1ccc(O)c(OC)c1,inactive,
Nc1nc(N)c2nc(CNc3ccc(C(=O)N[C@@H](CCC(=O)O)C(=O)O)cc3)cnc2n1,,0.162 µM (active)
Oc1ccc2ccccc2c1N=Nc1ccccc1,,16.3 µM (active)
Cc1oc(-c2ccccc2)nc1CCOc1cccc2c1ccn2CCC(=O)O,,82.3 µM (active)
CC(=O)C(C)=CC1C(C)=CCCC1(C)C (stereo not given),inactive,
COc1ccc(S(=O)(=O)N2C(=O)[C@@](c3ccccc3OC)(N3C[C@H](O)C[C@H]3C(=O)N(C)C)c3cc(Cl)ccc32)c(OC)c1,,21 µM (active)
COc1ccc2c(c1)c(CC(=O)O)c(C)n2C(=O)c1ccc(Cl)cc1,inactive,
CCCCCCCCCCCCCO,inactive,
CCCCCCCCCCCCCCCCCC(=O)O,inactive,
Cc1cc(NC(=O)C(=O)O)cc(C)c1Oc1ccc(O)c2c1CCC2,,0.229 µM (active)
CC1(C)CC(N=C=O)CC(C)(CN=C=O)C1 (stereo not given),inactive,
CCCCCCCCCCCCCCCC,inactive,

SMILES,outcome,AC50
CC1(C)NC(=O)NC1=O,inactive,
O=C(O)Cc1ccccc1Nc1c(Cl)cccc1Cl,,1.24 µM (active)
COCCOC[C@H](CC1(C(=O)NC2CCC(C(=O)O)CC2)CCCC1)C(=O)Oc1ccc2c(c1)CCC2 (stereo not given in full),inactive,
O=c1[nH]cc(F)c(=O)[nH]1,,64.6 µM (active)
Cc1ccc(C(C)C)c(O)c1,inactive,
CNCc1cc(F)ccc1Oc1ccc(Cl)c(Cl)c1,,85.1 µM (active)
Oc1ccc2c(c1)OC[C@@H](N1CCC(O)(c3ccc(F)cc3)CC1)[C@H]2O,inactive,
Cc1cccc([N+](=O)[O-])c1C,inactive,
CCNc1cccc(C)c1,inactive,
CCCCCCCCCCO,inactive,
CCCCCC(=O)O,inactive,
O=C(N[C@@H](Cc1ccccc1)[C@@H](O)C(=O)N1C[C@@H](O)[C@@H](O)C1)c1cc2cc(Cl)ccc2[nH]1,inactive,
Cc1cccc(C)c1O,inactive,
COc1cc(S(=O)(=O)O)c(C)cc1N=Nc1c(O)ccc2cc(S(=O)(=O)O)ccc12,inactive,
COCCOCCOC,inactive,
Cc1ccc2ncccc2c1,inactive,
CCCCOC(=O)CCCCCCCCC(=O)OCCCC,inactive,
CCCCCCCC=O,inactive,
CCCCCCCCCCCC(=O)OC,inactive,
CCCCCCCCCCC,inactive,
